Source: PubChem (National Center for Advancing Translational Sciences (NCATS))
Most compounds without a hit are left out; they make up all but 7% or so of the library.
S2 tox – viability counter-screen for ATXN expression inhibitors. S2 cells (HEK-293 line with an ATXN2-luciferase reporter) viability, CellTiter-Fluor protease fluorescence, 24 h. Potency, µM (series often up to 56.7 µM), usual class: cytotoxic. 0.49% of 400,000 active; note: potency is the fitted concentration of half-maximal effect; nearly all actives have a fitted effect of over 40% in size
Integrin act MD – activators of alpha7 integrin expression for muscular dystrophy | alpha7betagal myoblasts, beta-gal FDG fluorescence, 48 h | Potency, µM (top dose mostly 38.3 µM), for the others: at the top dose activation, hits mostly activators | 0.064% of 350,000 active;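 note: potency is the fitted concentration of half-maximal effect; 100% = response of the positive control SU9516; nearly all actives have a fitted effect of over 60% in size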
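Alpha7betagal+/- myoblasts (passage 13) were plated 16-24 hr, then exposed to compounds (1:260 dilution of DMSO stock) for 48 hours at 37C. After MPER lysis, β-galactosidase reporter activity was read as FDG fluorescence (ex 480/em 540) after 30 minutes.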
ATXN2 expr inh – inhibitors of ATXN2 expression | Potency, µM (highest dose often 57 µM), inactives show top-dose activity change, negative = inhibition, most hits filed as inhibitors | HEK-293 ATXN2-luciferase reporter, luminescence, 24 h | 0.72% of 360,000 active | AID 1745845; note: potency is the fitted concentration of half-maximal effect; % is set by controls: 0 for no effect and ±100 for the full control effect; nearly all actives have a fitted effect of over 55% in size
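ATXN2-luciferase reporter cells (luciferase flanked by upstream and downstream ATXN2 gene portions) were treated 24 h at 37 °C with compounds at up to 57 uM. SteadyGlo luminescence gave expression; GF-AFC fluorescence gave viability.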
IL-1B inflam inh – blocks inflammasome-driven IL-1 beta release; THP-1 LPS/ATP IL-1B secretion, AlphaLISA, 16 h; stronger effect = lower value; activity change, % at 57.5 µM; 4.7% of 360,000 active; AID 743279; in the data active = activity change below about -50%; inconclusive = mostly about -30% to -49%; note: % is set by controls: 0 for no effect and ±100 for the full control effect
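THP-1 cells pretreated 1 hr with compounds (up to 57.5 uM final), then stimulated with LPS (250 ng/mL final) plus ATP (1.25 mM final); secreted IL-1B measured by AlphaLISA after 16 hr, decreased signal indicating inhibition.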
D3 antag – blocks the human D3 dopamine receptor; D3R cells, DiscoveRx beta-arrestin luminescence, antagonist mode; stronger effect = lower value; P35462; 2.5% of 360,000 active; max response, negative = inhibition, %; in the data active = max response below about -50%; inconclusive = no clear call, values can overlap the other calls; note: % is set by controls: 0 for no effect and ±100 for the full control effect
Target sequence (P35462 whole entry, looked up): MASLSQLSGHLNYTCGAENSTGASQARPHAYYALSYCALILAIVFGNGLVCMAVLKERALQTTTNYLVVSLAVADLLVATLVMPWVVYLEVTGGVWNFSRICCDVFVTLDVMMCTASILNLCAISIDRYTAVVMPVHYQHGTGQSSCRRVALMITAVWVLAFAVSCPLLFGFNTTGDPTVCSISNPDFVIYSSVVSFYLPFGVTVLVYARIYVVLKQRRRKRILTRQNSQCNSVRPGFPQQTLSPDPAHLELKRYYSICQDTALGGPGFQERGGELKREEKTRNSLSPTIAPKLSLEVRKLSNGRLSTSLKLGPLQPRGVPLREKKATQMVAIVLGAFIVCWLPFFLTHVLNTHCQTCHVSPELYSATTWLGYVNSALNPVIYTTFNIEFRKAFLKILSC
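Cells plated overnight at 1500 cells/well, then exposed to library compounds with dopamine controls for 90 minutes at 37 degrees C. DiscoveRx reagent added for 30–60 minutes at room temperature; luminescence read, quantitative HTS format.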
D3 ag – activates the human D3 dopamine receptor | P35462 | D3R DiscoveRx beta-arrestin cells, luminescence, 90 min | max activation, % | 0.58% of 410,000 active | AID 652048; in the data active = max activation above about 30%; note: 0% is about no effect
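Agonist mode: compounds and dopamine controls were applied to plated cells for 90 min at 37 degrees C after an overnight attachment at 1500 cells/well. Luminescent read-out followed 30 - 60 minutes at room temperature with DiscoveRx detection reagent.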
Starred values were filed as active, the others as inactive; i = inactive; ? = inconclusive; · = not tested or not shown; [ ] = remark or other dose. Unless noted, calls come from the whole dose curve; as a rule, active = well fitted curve in the direction sought with a large enough effect; inconclusive = small, poorly fitted or top-dose-only effect, or another doubt; inactive = no such curve, though single readings can be large; an effect the other way counts as inactive or inconclusive.

SMILES	S2 tox	Integrin act MD	ATXN2 expr inh	IL-1B inflam inh	D3 antag	D3 ag
CC1CCN(CC(O)COc2ccc(F)cc2)CC1 (centres undefined)	i	25%	3%	-6	?	-15
NCCOc1ccc(C23CC4CC(CC(C4)C2)C3)cc1	?	-68%	?	-81*	35	3
COc1ccc(CNC(=O)CSCc2nc(-c3ccccc3C)oc2C)cc1	·	·	·	·	·	-2
CC(C)c1cccc(-c2csc(C(C)(O)c3ccccc3)n2)c1 (centres undefined)	?	·	-21%	-12	-57*	-15
O=C(O)c1cc(=O)cc(C(=O)O)[nH]1	i	14%[7.66 µM]	-6%	-9	-82*	-17
Cc1ccc(NC(=O)CN(C)C(=O)CSc2nc(C)cs2)cc1	i	-14%	5%	-19	-62*	-18
CCOc1cccc(/C=C/c2ccc3cccc(O)c3n2)c1O	?	-17%	-8%	-97*	-56*	1
O=S1(=O)CCOC[C@H](c2ccccc2)N1Cc1cccc(Cl)c1	i	12%	-13%	0	-59*	-13
CCOC(=O)c1ccccc1N=N/C(C(C)=O)=C(/C)O	i	21%	1%	45	9	4
O=c1oc(-c2ccco2)nc2ccccc12	i	18%	1%	14	-57*	0
OC(CN1CCN(C(c2ccccc2)c2ccccc2)CC1)c1ccc(Br)cc1 (centres undefined)	·	1%	·	-1	-20	1
CC(Oc1ccc(C#N)cc1)C(=O)N1CC=C(c2ccccc2)CC1 (centres undefined)	i	-22%	?	-61*	-2	0
COc1cccc(N2[C@@H](CC(C)=O)c3ccc(/C=C/C(C)=O)cc3S2(=O)=O)c1	·	-42%	?	-100*	4	-5
COc1cccc(CNC(=O)COC(=O)CN(C)S(=O)(=O)c2ccc(NC(C)=O)cc2)c1	i	17%	3%	i	6	-2
CCOC(=O)N1CCN(C(=O)CSc2nnc3[nH]c(=O)c(C)c(C)n23)CC1	i	7%	12%	2	7	3
Cc1ccc(OCCNCC(O)COc2ccccc2)cc1 (centres undefined)	i	-22%	-23%	-26	-83*	-15
Cc1cc(C)c2nc(N(CCCN(C)C)C(=O)c3ccc4c(c3)CCCC4)sc2c1	?	-54%	?	-78*	-28	-7
Cc1ccc(-c2c(C)sc(NC(=O)C3C4CCC(O4)C3C(=O)O)c2C(=O)OC(C)C)cc1 (centres undefined)	i	-2%	0%	6	-16	-5
COc1ccc(-c2cc(C(=O)NC(Cc3cc4ccccc4[nH]3)C(=O)O)c(C)o2)cc1OC (centres undefined)	i	-4%	11%	0	4	36*
CCC(=O)Nc1ccc(C=C(C(C)=O)C(C)=O)cc1	?	-36%	·	-6	-14	-9
O=C(Cn1ncc2c3ccccc3n(Cc3ccccc3F)c2c1=O)NCCN1CCOCC1	i	22%	·	1	-2	-2
O=C(OC[C@H]1O[C@@H](OC(=O)c2cc(O)c(O)c(OC(=O)c3cc(O)c(O)c(O)c3)c2)[C@H](OC(=O)c2cc(O)c(O)c(OC(=O)c3cc(O)c(O)c(O)c3)c2)[C@@H](OC(=O)c2cc(O)c(O)c(OC(=O)c3cc(O)c(O)c(O)c3)c2)[C@@H]1OC(=O)c1cc(O)c(O)c(OC(=O)c2cc(O)c(O)c(O)c2)c1)c1cc(O)c(O)c(OC(=O)c2cc(O)c(O)c(O)c2)c1	·	·	·	·	·	27
CCOC(=O)N1CCN(C(=S)Nc2ccccc2C)CC1	i	4%	-4%	-5	-15	-7
COc1ccc(N2CCN(C(=O)COC(=O)COc3cccc(C(F)(F)F)c3)CC2)cc1	i	-18%	-6%	5	-3	6
CN1CCN(C(=S)NC(=O)c2ccc(Cl)cc2)CC1	i	-10%	-2%	29	6	-8
